# Test results as given in PubChem BioAssay.
# Active and inactive are the calls of the source.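 How the source made its calls, unless noted: active means NADPH fluorescence slope more negative than the mean of all samples by about 3 SD, 99.7% confidence; inactive means the rest.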
# Legend:
# [1] = inhibitors of TNFa-induced NFkB p65 translocation, primary screen, imaging, HUVEC, MLSMR starter and 10KST1 sets (AID 438;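 active means inhibition above 20% together with a positive visual image hit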;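 further: compound added about 3h40 before a 20 min TNFalpha stimulation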;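 on inhibition: signal is the nuclear over cytoplasmic p65 intensity ratio per well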); conditions: HUVEC TNFa-induced p65 nuclear translocation; cell count: measured here: nuclei count (cytotoxicity indicator), at 2.08 µM; inhibition: at 2 µM, stronger effect = higher value, 0% TNFa-plus-vehicle, 100% no-TNFa wells
# [2] = reduction of polyQ htt aggregates in cells – imaging, exon1htt(103Q)mCFP cells, high-content imaging, primary screen (AID 483;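 active means visual image review flags a hit and inhibition of aggregation exceeds 20%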;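 further: compound exposure lasted 3 days before fixation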;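 on nuclei count: percent of the per-plate median nuclei count of sample wells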); conditions: exon1htt(103Q)mCFP cell line, aggregate imaging, at 2 µM; inhibition of aggregation: stronger effect = higher value; nuclei count: measured here: cell count, toxicity
# [3] = endothelial E-selectin expression blockers – imaging, HUVEC, immunofluorescence, MLSMR starter and 10KST1 sets, primary screen (AID 487;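 active means visually confirmed hit in the image check and inhibition above 20%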;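 on inhibition: signal is fraction of cell area covered by stained E-selectin grains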;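 on nuclei count: 100% = median nuclei count of all wells on the same plate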); conditions: HUVEC TNFalpha-induced E-selectin immunofluorescence imaging, at 2 µM; inhibition: stronger effect = higher value; nuclei count: measured here: cell number, toxicity
# [4] = molecular target: Voltage-gated potassium channel subunit beta-2 (Rattus norvegicus) (UniProt P62483); assay: inhibitors of rat Kvbeta2 reductase activity – biochemical, NADPH fluorescence, primary screen (AID 622;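 active means fluorescence slope higher than the sample average by over 3 SD, cut at about -0.22 in these data, passing the limit was not always enough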;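 further: slope of raw intensity against log time taken from 70 to 1610 s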); conditions: recombinant KvBeta, 4-cyanobenzaldehyde reduction, at 10 µM, stronger effect = higher value
# [5] = molecular target: Voltage-gated potassium channel subunit beta-2 (Rattus norvegicus) (UniProt P62483); assay: enhancers of rat Kvbeta2 NADPH turnover – biochemical, NADPH fluorescence, primary screen (AID 623); conditions: Recombinant KvBeta, NADPH fluorescence decrease slope, 10 min; at 10 µM; stronger effect = lower value;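 further: fluorescence intensity change per second fitted from 20 to 320 s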
# [6] = molecular target: Alpha-2C adrenergic receptor (Homo sapiens) (UniProt P18825); assay: compounds altering alpha2C-coupled GIRK flux – cell-based, HEK293 alpha2C/GIRK1/2, thallium flux, primary screen (AID 624;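 active means fluorescence slope after compound addition differing from the mean of all screened samples at 99.7% confidence, in either direction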;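 further: slope of fluorescence ratio to pre-addition baseline per second over 15 to 24 s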); conditions: thallium flux BTC fluorescence, at 10 µM, actives lie on both sides
# [7] = blockers of RIG-like receptor reporter activation – cell-based, Sendai virus stimulus, luciferase, 10K MLSCN set, TLR/RLR signaling modifier project, primary screen (AID 602276;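 active means inhibition at or above 50% at 10 µM; inactive means inhibition below 50%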;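 further: firefly luciferase from ISG56 promoter only with Renilla not read in this screen; 0% = Sendai virus plus DMSO and 100% = medium plus DMSO without virus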); conditions: HEK293 RL24 IRF3 luciferase reporter, at 10 µM, stronger effect = higher value
# [8] = TLR3 IRF3 reporter activation blockers – cell-based, poly I:C stimulus, luciferase, 10K MLSCN set, primary screen (AID 602277;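 active means inhibition of the reporter signal at or above 50%; inactive means inhibition below 50%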); conditions: HEK293-TLR3 RL24 IRF3 luciferase reporter, at 10 µM, stronger effect = higher value
# Chain of Voltage-gated potassium channel subunit beta-2 (Rattus norvegicus) (P62483 whole entry, looked up): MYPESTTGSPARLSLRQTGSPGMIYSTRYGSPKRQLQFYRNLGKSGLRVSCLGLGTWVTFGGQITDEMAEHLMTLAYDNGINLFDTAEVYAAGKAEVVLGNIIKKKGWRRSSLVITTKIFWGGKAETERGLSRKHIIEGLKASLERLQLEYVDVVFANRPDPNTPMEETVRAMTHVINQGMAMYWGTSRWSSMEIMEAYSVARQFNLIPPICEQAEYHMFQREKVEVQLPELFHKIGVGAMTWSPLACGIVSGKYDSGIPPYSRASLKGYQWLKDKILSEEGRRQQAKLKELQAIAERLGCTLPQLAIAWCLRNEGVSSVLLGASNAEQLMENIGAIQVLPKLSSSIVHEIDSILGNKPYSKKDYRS
# Chain of Alpha-2C adrenergic receptor (Homo sapiens) (P18825 whole entry, looked up): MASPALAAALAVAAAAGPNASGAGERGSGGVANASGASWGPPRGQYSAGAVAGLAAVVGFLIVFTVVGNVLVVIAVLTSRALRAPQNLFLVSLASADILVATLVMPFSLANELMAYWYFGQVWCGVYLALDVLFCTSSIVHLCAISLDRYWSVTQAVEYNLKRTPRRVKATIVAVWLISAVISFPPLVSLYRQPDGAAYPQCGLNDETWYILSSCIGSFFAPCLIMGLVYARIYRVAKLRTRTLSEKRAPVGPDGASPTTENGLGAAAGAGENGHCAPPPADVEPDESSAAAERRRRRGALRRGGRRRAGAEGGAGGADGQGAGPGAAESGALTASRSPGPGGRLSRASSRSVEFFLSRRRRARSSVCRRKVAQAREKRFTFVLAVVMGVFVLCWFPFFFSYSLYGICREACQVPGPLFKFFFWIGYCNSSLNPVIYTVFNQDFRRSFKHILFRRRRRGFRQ
smiles,measurement,setting,value
COc1ccc(C2/C(=C(/O)c3ccccc3)C(=O)C(=O)N2C)cc1 (centres undefined),cell count,[1],424
same,inhibition,[1],-0.5% (inactive)
same,inhibition of aggregation,[2],7.8% (inactive)
same,nuclei count,[2],106%
same,inhibition,[3],-25.9% (inactive)
same,nuclei count,[3],110%
same,fluorescence slope,[4],-0.369 (inactive)
same,NADPH fluorescence slope,[5],4.1e-06 (inactive)
same,slope,[6],0.00577 (inactive)
same,inhibition,[7],14.9% (inactive)
same,inhibition,[8],37.5% (inactive)
CCc1nnc(NC(=O)c2ccc(COc3ccc(C)cc3)o2)s1,cell count,[1],312
same,inhibition,[1],-1.9% (inactive)
same,inhibition of aggregation,[2],6.3% (inactive)
same,nuclei count,[2],109%
same,inhibition,[3],7.7% (inactive)
same,nuclei count,[3],110%
same,fluorescence slope,[4],-0.468 (inactive)
same,NADPH fluorescence slope,[5],-0.00028 (inactive)
same,slope,[6],0.00745 (inactive)
same,inhibition,[7],-17.4% (inactive)
same,inhibition,[8],99.8% (active)
Cn1c(CNc2nc(-c3ccccc3)cs2)nnc1SCC(=O)N1CCc2ccccc21,cell count,[1],628
same,inhibition,[1],11.1% (inactive)
same,inhibition of aggregation,[2],18.4% (inactive)
same,nuclei count,[2],91.5%
same,inhibition,[3],-65.9% (inactive)
same,nuclei count,[3],140%
same,fluorescence slope,[4],-0.595 (inactive)
same,NADPH fluorescence slope,[5],-3e-05 (inactive)
same,slope,[6],0.00569 (inactive)
same,inhibition,[7],-7.07% (inactive)
same,inhibition,[8],5.89% (inactive)
O=C(O)C1CC(=O)N(CCOc2ccccc2)C1 (centres undefined),cell count,[1],407
same,inhibition,[1],4.7% (inactive)
same,inhibition of aggregation,[2],10.8% (inactive)
same,nuclei count,[2],86.7%
same,inhibition,[3],-59.8% (inactive)
same,nuclei count,[3],101%
same,fluorescence slope,[4],-0.41 (inactive)
same,NADPH fluorescence slope,[5],4.3e-05 (inactive)
same,slope,[6],0.00593 (inactive)
same,inhibition,[7],0.323% (inactive)
same,inhibition,[8],15.8% (inactive)
COc1ccc(OC)c(-c2nnc(SCC(=O)NC3CCCCC3)o2)c1,cell count,[1],738
same,inhibition,[1],2.1% (inactive)
same,inhibition of aggregation,[2],13.9% (inactive)
same,nuclei count,[2],97.8%
same,inhibition,[3],-24.5% (inactive)
same,nuclei count,[3],114%
same,fluorescence slope,[4],-0.574 (inactive)
same,NADPH fluorescence slope,[5],-1.4e-05 (inactive)
same,slope,[6],0.00689 (inactive)
same,inhibition,[7],-17.4% (inactive)
same,inhibition,[8],0.755% (inactive)
N#Cc1c2n(c(=S)n(-c3ccccn3)c1=O)CCCCC2,cell count,[1],588
same,inhibition,[1],-26.4% (inactive)
same,inhibition of aggregation,[2],-14.8% (inactive)
same,nuclei count,[2],111%
same,inhibition,[3],-117% (inactive)
same,nuclei count,[3],144%
same,fluorescence slope,[4],-0.477 (inactive)
same,NADPH fluorescence slope,[5],-4.9e-05 (inactive)
same,slope,[6],0.00579 (inactive)
same,inhibition,[7],-7.7% (inactive)
same,inhibition,[8],11% (inactive)
O=C(Cn1cnc2c(cnn2-c2ccc(F)cc2)c1=O)N1CCCc2ccccc21,cell count,[1],427
same,inhibition,[1],1.5% (inactive)
same,inhibition of aggregation,[2],2.1% (inactive)
same,nuclei count,[2],104%
same,inhibition,[3],-61.6% (inactive)
same,nuclei count,[3],110%
same,fluorescence slope,[4],-0.628 (inactive)
same,NADPH fluorescence slope,[5],-5.2e-05 (inactive)
same,slope,[6],0.00385 (inactive)
same,inhibition,[7],11.3% (inactive)
same,inhibition,[8],6.11% (inactive)
CCOc1cccc2cc(C(=O)N3CCN(C/C=C/c4ccccc4)CC3)c(=O)oc12,cell count,[1],596
same,inhibition,[1],-3.6% (inactive)
same,inhibition of aggregation,[2],-2.4% (inactive)
same,nuclei count,[2],103%
same,inhibition,[3],-80.4% (inactive)
same,nuclei count,[3],133%
same,fluorescence slope,[4],-0.236 (inactive)
same,NADPH fluorescence slope,[5],-4e-05 (inactive)
same,slope,[6],0.00413 (inactive)
same,inhibition,[7],1.41% (inactive)
same,inhibition,[8],-10.8% (inactive)
c1cc2c(cc1Nc1nc(-c3ccc4c(c3)OCO4)cs1)OCCO2,cell count,[1],351
same,inhibition,[1],0.4% (inactive)
same,inhibition of aggregation,[2],10% (inactive)
same,nuclei count,[2],104%
same,inhibition,[3],-36.9% (inactive)
same,nuclei count,[3],118%
same,fluorescence slope,[4],-0.188 (inactive)
same,NADPH fluorescence slope,[5],-2.8e-06 (inactive)
same,slope,[6],0.00387 (inactive)
same,inhibition,[7],-63.5% (inactive)
same,inhibition,[8],-126% (inactive)
O=C(Nc1ccccc1N1CCCCC1)c1ncoc1-c1ccc(F)cc1,cell count,[1],426
same,inhibition,[1],-1.8% (inactive)
same,inhibition of aggregation,[2],-0.9% (inactive)
same,nuclei count,[2],87.1%
same,inhibition,[3],-180% (inactive)
same,nuclei count,[3],122%
same,fluorescence slope,[4],-0.424 (inactive)
same,NADPH fluorescence slope,[5],4.4e-06 (inactive)
same,slope,[6],0.00948 (inactive)
same,inhibition,[7],-3.24% (inactive)
same,inhibition,[8],-51.9% (inactive)
COc1ccc(CNCC(=O)Nc2cc(C)nn2-c2nc(C)cc(C)n2)cc1OC,cell count,[1],431
same,inhibition,[1],6.7% (inactive)
same,inhibition of aggregation,[2],-0.4% (inactive)
same,nuclei count,[2],104%
same,inhibition,[3],-481% (inactive)
same,nuclei count,[3],152%
same,fluorescence slope,[4],-0.497 (inactive)
same,NADPH fluorescence slope,[5],-2.4e-05 (inactive)
same,slope,[6],0.00701 (inactive)
same,inhibition,[7],21.1% (inactive)
same,inhibition,[8],32.1% (inactive)
Cc1cccc2sc(NC(=O)CN(C)S(=O)(=O)c3cccs3)nc12,cell count,[1],601
same,inhibition,[1],-25.8% (inactive)
same,inhibition of aggregation,[2],-7% (inactive)
same,nuclei count,[2],114%
same,inhibition,[3],-1.7% (inactive)
same,nuclei count,[3],103%
same,fluorescence slope,[4],-0.432 (inactive)
same,NADPH fluorescence slope,[5],1e-05 (inactive)
same,slope,[6],0.00346 (inactive)
same,inhibition,[7],-1.84% (inactive)
same,inhibition,[8],-8.61% (inactive)
Clc1cccc(-c2nnc3sc(-c4ccccc4)nn23)c1,cell count,[1],625
same,inhibition,[1],-3% (inactive)
same,inhibition of aggregation,[2],-8% (inactive)
same,nuclei count,[2],108%
same,inhibition,[3],-30.8% (inactive)
same,nuclei count,[3],104%
same,fluorescence slope,[4],-0.372 (inactive)
same,NADPH fluorescence slope,[5],-5.3e-05 (inactive)
same,slope,[6],0.0065 (inactive)
same,inhibition,[7],-35.9% (inactive)
same,inhibition,[8],-59.7% (inactive)
CC1CCN(C(=O)CSc2nc3ccccc3[nH]2)CC1,cell count,[1],761
same,inhibition,[1],0.5% (inactive)
same,inhibition of aggregation,[2],1.8% (inactive)
same,nuclei count,[2],110%
same,inhibition,[3],75.2% (active)
same,nuclei count,[3],88.9%
same,fluorescence slope,[4],-0.359 (inactive)
same,NADPH fluorescence slope,[5],-9.6e-06 (inactive)
same,slope,[6],0.00679 (inactive)
same,inhibition,[7],-38.7% (inactive)
same,inhibition,[8],-116% (inactive)
